{
  "source": "PubChem BioAssay AID686979",
  "about": "(National Center for Advancing Translational Sciences (NCATS), 2013)",
  "note": "The campaign covered roughly 420,000 compounds. About 50,000 (12%) were called active. Not shown: some 26% with an inconclusive outcome. The full list was thinned out, with actives kept by preference. Unmarked numbers belong to inactive results. Calls come from the whole dose curve; as a rule, active = well fitted inhibition curve with a large enough effect; inconclusive = small, poorly fitted or top-dose-only effect; inactive = flat fitted curve, though single readings scatter. % is set by controls: 0 for no effect and ±100 for the full control effect; potency is the fitted concentration of half-maximal effect.",
  "data": [
    {"test": "qHTS for Inhibitors of human tyrosyl-DNA phosphodiesterase 1 (TDP1): qHTS in cells in presence of CPT; note: nearly all actives have a fitted effect of over 55% in size", "conditions": "chicken DT40 Tdp1-/-;hTDP1 cells + 20 nM CPT, ATP luminescence, 48 h; series mostly up to 46.2 µM; activity change, negative = growth inhibition: at the top concentration", "procedure,_shortened": "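Cell growth measured by CellTiter-Glo luminescence after a minimum 48 h, 37 C compound exposure with 20 nM CPT in Tdp1-knockout DT40 cells stably expressing hTDP1, seeded 400/well; qHTS titration format.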", "units": {"activity change, negative = growth inhibition": "%"}, "values": [
      {"smiles": "O=Cc1c(N2CCN(c3cccc(Cl)c3)CC2)nc2ccccn2c1=O", "activity change, negative = growth inhibition": -27.9},
      {"smiles": "O=C(O)CC/C(=C\\c1cc2c(cc1Br)OCO2)c1nc2ccccc2s1", "activity change, negative = growth inhibition": 3.75},
      {"smiles": "CN(CCO)S(=O)(=O)c1ccc2c(c1)C(=O)c1cc(S(=O)(=O)N(C)CCO)ccc1-2", "activity change, negative = growth inhibition": 3},
      {"smiles": "CCn1c(/C=C/c2ccc([N+](=O)[O-])o2)nc2ccccc2c1=O", "Potency": "1.3 µM (active)"},
      {"smiles": "NC(N)=Nc1nc(-c2ccccc2)c2cc(Cl)ccc2n1", "Potency": "16.4 µM (active)"},
      {"smiles": "CCC1OC(c2ccc([N+](=O)[O-])cc2)=Nc2ccccc21", "note": "(stereo not drawn)", "activity change, negative = growth inhibition": 3.74},
      {"smiles": "CC1(C)c2[nH]c3ccccc3c2C[C@H]2C(=O)N(N)CC(=O)N21", "activity change, negative = growth inhibition": 30.9},
      {"smiles": "CC(NC(=O)c1ccco1)c1ccc2c(c1)OCO2", "note": "(stereo not drawn)", "activity change, negative = growth inhibition": -3.51},
      {"smiles": "COc1ccc(Cc2nc3ccc(C(=O)NCc4ccccc4C)cc3o2)cc1", "Potency": "20.6 µM (active)"},
      {"smiles": "O=C(N1CCCC1)C12CC3CC(C1)CC(C(=O)N1CCCC1)(C3)C2", "activity change, negative = growth inhibition": 0.242},
      {"smiles": "COc1ccc(-n2nc(C(=O)NCCc3ccc(Cl)cc3)c3c4ccccc4n(C)c3c2=O)cc1Cl", "Potency": "3.66 µM (active)"},
      {"smiles": "O=C(NNC(=O)C1CCC1)c1ccccc1", "activity change, negative = growth inhibition": 0.324},
      {"smiles": "CC(=O)c1ccc(N2CCN(S(=O)(=O)c3ccc4c(c3)CC(=O)N4C)CC2)cc1", "activity change, negative = growth inhibition": -14.5},
      {"smiles": "CCCCc1ccc(NC(=O)CN2C(=O)NC(Cc3ccccc3)C2=O)cc1", "note": "(stereo not drawn)", "activity change, negative = growth inhibition": -26.5},
      {"smiles": "CN(CC(=O)NCCc1ccccc1)S(=O)(=O)c1cnc[nH]1", "activity change, negative = growth inhibition": -3.81},
      {"smiles": "CN(C)S(=O)(=O)c1ccc(Cl)c(NC(=O)COC(=O)CC(NC(N)=O)c2ccc(Cl)cc2)c1", "note": "(stereo not drawn)", "activity change, negative = growth inhibition": -19.7},
      {"smiles": "COc1ccc2[nH]c3c(c2c1)CCN1C(=O)C(CC(=O)NCCc2ccccn2)C[C@H](C(=O)N2CCOCC2)[C@@]31C", "note": "(stereo partly drawn)", "activity change, negative = growth inhibition": -0.962},
      {"smiles": "COc1cccc(CN(C)C(=O)CC[C@H]2O[C@@H](n3cnc4c(NC(=O)c5ccccc5)ncnc43)[C@H](O)[C@@H]2O)c1", "activity change, negative = growth inhibition": -19.3},
      {"smiles": "Oc1[nH]c2ccccc2c1N=Nc1c(F)c(F)c(F)c(F)c1F", "Potency": "8.2 µM (active)"},
      {"smiles": "Cc1cc(C(C)(C)C)oc1C(=O)N(CC(=O)NC1CCCC1)Cc1ccc(Cl)cc1", "Potency": "9.2 µM (active)"},
      {"smiles": "Cc1nc(CC(=O)NNS(=O)(=O)c2ccc(F)c(Cl)c2)cs1", "activity change, negative = growth inhibition": 1.93},
      {"smiles": "COc1ccc(C(CNCC(=O)Nc2ccccc2F)N(C)C)cc1", "note": "(stereo not drawn)", "activity change, negative = growth inhibition": -3.81},
      {"smiles": "CCCc1nc(SCC(=O)N2CCCC2)c2c(=O)n(C)c(=O)n(C)c2n1", "activity change, negative = growth inhibition": -6.82},
      {"smiles": "OC(COc1cccc2ccccc12)CN1CCN(c2ccccn2)CC1", "note": "(stereo not drawn)", "activity change, negative = growth inhibition": -29.9},
      {"smiles": "O=C(Cc1c[nH]c2ccccc12)N/N=C/c1cccc(F)c1", "activity change, negative = growth inhibition": -2.53},
      {"smiles": "O=C1c2ccccc2C(=O)N1c1ccc(S(=O)(=O)N2CCOCC2)c2ccccc12", "activity change, negative = growth inhibition": -5.84},
      {"smiles": "Cc1ccc(Cn2c(C)c3cnn(CC(=O)NCCN4CCOCC4)c(=O)c3c2C)cc1", "activity change, negative = growth inhibition": -2.81},
      {"smiles": "COc1ccc(NC(=O)NN2CCN(C)CC2)c(OC)c1", "activity change, negative = growth inhibition": 2.16},
      {"smiles": "C[C@H]1CN([C@@H](C)CO)C(=O)CCCn2cc(nn2)CO[C@@H]1CN(C)S(=O)(=O)c1ccc(-c2ccccc2)cc1", "activity change, negative = growth inhibition": -26.9},
      {"smiles": "COc1ccc2nc(NC(=O)[C@@H]3CCCN3C(=O)c3cccs3)sc2c1", "activity change, negative = growth inhibition": 3.56},
      {"smiles": "CCc1nc(SCC(=O)Nc2ccccc2OC)n[nH]1", "activity change, negative = growth inhibition": 0.57},
      {"smiles": "COC(=O)/C=C(\\Oc1ccccc1)C1(O)CCCCC1", "Potency": "inactive"},
      {"smiles": "COc1ccc(CCNC(=O)COC(=O)Cc2ccccc2F)cc1", "activity change, negative = growth inhibition": -7.27},
      {"smiles": "Cc1onc(C(=O)NN)c1-c1csc(COc2ccccc2)n1", "activity change, negative = growth inhibition": 7.79},
      {"smiles": "O=C(CSCc1c(Cl)cccc1Cl)NN1C(=O)c2ccccc2C1=O", "activity change, negative = growth inhibition": -19.9},
      {"smiles": "CCCC/C=C/c1cccc2nncn12", "activity change, negative = growth inhibition": -26.4},
      {"smiles": "C[C@H]1COc2cc(N3CCSCC3)ccc2S(=O)(=O)N1", "activity change, negative = growth inhibition": -19.2},
      {"smiles": "CCOC(=O)Cc1ccc(NC(=O)Nc2c[nH]c(=O)[nH]c2=O)cc1", "activity change, negative = growth inhibition": -22},
      {"smiles": "CC1CC(C)CN(CCCNC(=O)Cn2ncc3c([nH]c4ccccc43)c2=O)C1", "note": "(stereo not drawn)", "activity change, negative = growth inhibition": 0.742},
      {"smiles": "Nc1ncnc2c1ncn2[C@@H]1O[C@H](CNC(=O)[C@H](N)Cc2cccnc2)[C@@H](O)[C@H]1O", "activity change, negative = growth inhibition": 0.794},
      {"smiles": "Cc1ccc(C)c(N2CCN(C(=O)CCCCn3c(=O)[nH]c4ccccc4c3=O)CC2)c1", "Potency": "16.4 µM (active)"},
      {"smiles": "CCOC(=O)CNC(=O)CSc1ncccc1-c1nc2ccccc2[nH]1", "activity change, negative = growth inhibition": 10.4},
      {"smiles": "Cc1ccc(Nc2nc(CSc3nnc(-c4ccncc4)n3-c3ccccc3C)cs2)cc1", "Potency": "13 µM (active)"},
      {"smiles": "CCCNC(=O)C1CCC(Cn2c(=O)c3sccc3n(Cc3ccccc3F)c2=O)CC1", "note": "(stereo not drawn)", "Potency": "14.6 µM (active)"},
      {"smiles": "c1ccc(Nc2nc(N3CCOCC3)c3ccccc3n2)cc1", "Potency": "20.6 µM (active)"},
      {"smiles": "O=C(c1cccs1)N1C[C@H](n2cc(C3CC3)nn2)[C@@H](O)C[C@@H]1c1ccccc1", "activity change, negative = growth inhibition": -0.33},
      {"smiles": "Cn1nccc1C(=O)NCC1CCC2(CCN(Cc3c(O)ccc4ccccc34)CC2)O1", "note": "(stereo not drawn)", "activity change, negative = growth inhibition": -24.3},
      {"smiles": "COc1cc(OC)cc(C(=O)NCCSCc2ccc(Cl)cc2)c1", "activity change, negative = growth inhibition": -3.77},
      {"smiles": "CCS(=O)(=O)N1CCC(C(=O)N2CCN(c3ccccc3)CC2)CC1", "activity change, negative = growth inhibition": -9.24},
      {"smiles": "OC(CBr)C[n+]1cccc2cc(Br)ccc21", "note": "(stereo not drawn)", "Potency": "4.47 µM (active)"},
      {"smiles": "O=C1C(Cl)=C(N2CCOCC2)C(=O)N1c1ccccc1", "activity change, negative = growth inhibition": -20.8},
      {"smiles": "Cc1ccc2c(c1)N(CCCC(=O)NCc1cccnc1)C(=O)CO2", "activity change, negative = growth inhibition": 13.5},
      {"smiles": "COc1ccccc1C1=CC(=O)C[C@H](c2ccc(F)cc2)C1", "activity change, negative = growth inhibition": -29.5},
      {"smiles": "Cc1cc(C)cc(NC(=O)C2CCCN(S(=O)(=O)c3ccc4[nH]c(=O)ccc4c3)C2)c1", "note": "(stereo not drawn)", "Potency": "inactive"},
      {"smiles": "Cc1ccccc1CNC(=O)Cn1c(C)c2cnn(-c3ccccc3)c(=O)c2c1C", "activity change, negative = growth inhibition": -0.956},
      {"smiles": "Cn1c(SCc2ccc(F)cc2)nnc1-c1ccncc1", "activity change, negative = growth inhibition": -10.9},
      {"smiles": "COc1cc(NC(=O)NCC2CCN(Cc3ccc(C)cc3)CC2)cc(OC)c1OC", "activity change, negative = growth inhibition": -8.33},
      {"smiles": "CC(=O)N1CCOc2ccc(S(=O)(=O)N3CCC(C(=O)Nc4ccccc4F)CC3)cc21", "activity change, negative = growth inhibition": -1.73},
      {"smiles": "Cc1ccccc1CNC(=O)CCC(=O)N1Cc2ccccc2Oc2ncccc21", "activity change, negative = growth inhibition": -15.2},
      {"smiles": "C=CCN(CC=C)S(=O)(=O)c1ccc(C(=O)Nc2sc3c(c2C(N)=O)CCCCC3)cc1", "Potency": "13 µM (active)"},
      {"smiles": "CCOc1ccccc1-n1c(SCC(=O)NCc2ccco2)nnc1-c1ccncc1", "activity change, negative = growth inhibition": -3.89},
      {"smiles": "CCOC(=O)C1CCN(Cc2nnc(-c3cccc(Br)c3)o2)CC1", "activity change, negative = growth inhibition": -15.7},
      {"smiles": "COc1ccc(NC(=O)C2C3CCC(O3)C2C(=O)O)cc1OC", "note": "(stereo not drawn)", "activity change, negative = growth inhibition": -3.95}
    ]}
  ]
}
